PfHsp90 set2 = reduces growth (ATP signal) of yeast expressing P. falciparum Hsp90; AID 504621; S. cerevisiae expressing PfHsp90, BacTiter-Glo ATP, 48 h; yeast lacking PDR1 and PDR3 efflux regulators; actives 0.32% (n = 310,000); inhibition, % at 9.4 µM;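 active means every replicate shows inhibition above about 80%, whatever the replicate mean, limit read from the data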;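 further: 0% = DMSO neutral controls and 100% = 20 µM radicicol positive controls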
TIM10 inh = inhibits growth of TIM10 yeast strain; S. cerevisiae TIM10 strain growth, BacTiter-Glo luminescence, 24 h; inhibition, % at 10 µM; actives 1.4% (n = 330,000); AID 463195;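 active means inhibition of 40% or more at the single tested concentration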;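 further: wild-type TIM10 isogenic control strain grown at permissive 25 °C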
NALP1 yeast inh = inhibitors of NALP1 inflammasome in yeast; S. cerevisiae NALP1/ASC/caspase-1 growth, X-gal OD620, 72 h; inhibition, % at 10 µM; actives 0.61% (n = 280,000); in the data active means inhibition mostly above about 24%, no sharp cut-off; inactive means mostly below about 32%
tim23-1 inh = tim23-1 yeast growth inhibition; S. cerevisiae tim23-1 growth, BacTiter-Glo luminescence, 24 h; inhibition, % at 20 µM; actives 1.3% (n = 330,000);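 active means growth inhibition of the mutant yeast at or above 50%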;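 further: temperature-sensitive mutant grown at 25 °C; plate controls were DMSO-treated mutant yeast for no effect and medium wells lacking yeast for full effect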
tim10-1 inh = tim10-1 yeast growth inhibition. S. cerevisiae tim10-1 ts strain growth, BacTiter-Glo, 24 h. inhibition, % at 20 µM. actives 2.2% (n = 330,000). AID 463190;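 active means inhibition of at least 40%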;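 further: mutant grown at 25 °C; 0% = DMSO wells with yeast and 100% = wells holding no yeast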
NLRP3 yeast inh = inhibitors of NALP3 inflammasome in yeast; Yeast reconstituted NLRP3/ASC/caspase-1, beta-gal luminescence, 24 h; actives 0.39% (n = 330,000); AID 2825; inhibition, % at 10 µM;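 active means inhibition of 50% or more; inactive means inhibition below 50%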;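 further: plate controls were induced DMSO wells for no effect and uninduced yeast grown without galactose for full effect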
TIM10 conf = confirmation of TIM10 yeast growth inhibitors; shares compounds with TIM10 inh; S. cerevisiae tim10 strain growth, BacTiter-Glo luminescence, 24 h; inhibition, % at 10 µM; actives 63% (n = 4,600);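 active means inhibition of yeast growth at or above a set limit in either of two replicates at 10 µM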;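 further: this counterscreen used the strain with wild-type TIM10; 0% = yeast with DMSO and 100% = medium wells lacking yeast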
The depositor's hits bear a star; . = not tested or not shown. Shown are actives, neighbours in structure and some others; about 4.1% of the full set was active somewhere.

SMILES | PfHsp90 set2 | TIM10 inh | NALP1 yeast inh | tim23-1 inh | tim10-1 inh | NLRP3 yeast inh | TIM10 conf
Cc1cc(C)cc(NC(=O)C(c2ccccc2)N2CCN(CC(=O)NC3CC3)CC2)c1 (stereo not given) | 16 | 1 | . | 9 | 5 | 7 | .
CN1CCN(C2Cc3cc(Cl)ccc3Sc3cc(F)ccc32)CC1 (stereo not given) | -16 | 32 | . | 10 | 15 | 35 | .
O=S(=O)(c1cccc(C(F)(F)F)c1)N1CCN(C(=S)NCc2ccco2)CC1 | 6 | -1 | 30 | 22 | 15 | 10 | .
O=C(c1cc(COc2ccc(F)cc2Cl)on1)N1CCCCCC1 | -13 | -4 | 31 | 49 | 37 | 31 | .
O=C(Nc1nnc(-c2ccccc2)o1)C1CCCN1S(=O)(=O)c1cccs1 (stereo not given) | . | 6 | . | -4 | 1 | 6 | .
Cc1cc(C)cc(C(=O)NC(=S)Nc2ccc(Cc3ccncc3)cc2)c1 | 20 | 47* | 9 | 34 | 19 | 19 | 9
CN(Cc1ccccc1)S(=O)(=O)c1ccccc1Br | 24 | -16 | . | 41 | 12 | . | .
Cc1nc2ccccc2c(=O)n1NC(=O)c1ccco1 | 5 | 0 | 7 | 10 | 0 | 14 | .
N=c1n(CCN2CCCCC2)c2ccccc2n1CC(=O)c1ccc(Cl)c(Cl)c1 | . | -17 | 25 | -35 | 14 | 40 | .
COc1ccc(/C=N/Nc2nn3cnnc3c3ccccc23)cc1 | 3 | 11 | 6 | 6 | 16 | 21 | .
C[C@H](NS(=O)(=O)c1ccc2c(c1)OCCCO2)C(=O)N1CCN(c2ccc(F)cc2)CC1 | -4 | -11 | . | 19 | 25 | 5 | .
CCc1nc2c(cnn2-c2ccc(Cl)cc2)c(=O)n1-c1ccc(OC)cc1 | -3 | 42* | 18 | 6 | 6 | -6 | 16
N/C(=N\OC(=O)c1cccc(Br)c1)c1ccccn1 | 20 | 59* | 15 | 47 | 33 | 30 | 42*
COc1cc(/C=N/NC(=S)NC2CC3C=CC2C3)cc(OC)c1OC (stereo not given) | -16 | 49* | 7 | 41 | 11 | 20 | 31*
O=C(NNC(=S)NC1CCCCC1)c1cccc(S(=O)(=O)Nc2ccccc2Cl)c1 | -27 | 41* | 8 | 21 | 28 | 8 | 41*
CN(C)c1ccc(-n2cc3c(=O)n(C)c(=O)n(C)c3c2)cc1 | 1 | 8 | -9 | 21 | 25 | 32 | .
Cc1ccccc1CS(=O)(=O)Cc1ccc(C(=O)NCCCN2CC(C)CC(C)C2)o1 (stereo not given) | 16 | 95* | 0 | 0 | -8 | -2 | -3
COc1cccc(-c2ncc3ccccn23)c1 | -14 | 1 | 4 | 7 | 6 | 15 | .
CCOC(=O)C1CCN(C(=O)COC(=O)c2ccc(Br)o2)CC1 | 25 | -13 | 19 | 2 | -4 | 16 | .
CC(=O)c1ccc(N(CC(=O)NCc2ccc3c(c2)OCO3)C(=O)c2csnn2)cc1 | -6 | -4 | 2 | -5 | 6 | 20 | .
CCOc1ccc(-c2nc(CSCC(=O)NC3CC3)c(C)o2)cc1 | 5 | -2 | 6 | 21 | 15 | 14 | .
CCN(CC)c1ccc(/C=N/NC(=S)NCc2ccccc2)c(O)c1 | 1 | 41* | 26 | 28 | 23 | 19 | -32
OCCNc1nc(Nc2ccc(Br)cc2)nc2ccccc12 | . | 43* | 18 | 13 | 21 | 24 | 22
O=C(NC(=S)Nc1ccc(Cc2ccncc2)cc1)c1ccccc1 | -74 | 51* | 11 | 30 | 29 | 22 | -29
CC(CNC(=O)c1ccccc1[N+](=O)[O-])NC(=O)c1ccccc1[N+](=O)[O-] (stereo not given) | 4 | 0 | . | 2 | -6 | -4 | .
SMILES | PfHsp90 set2 | TIM10 inh | NALP1 yeast inh | tim23-1 inh | tim10-1 inh | NLRP3 yeast inh | TIM10 conf
O=C(Cn1cnc2c(OCc3ccccc3)ncnc21)N[C@H](CO)Cc1cc2ccccc2[nH]1 | 4 | 2 | . | 11 | 3 | -5 | .
Cc1[nH]nc2ncc(C(=O)c3cc(Cl)cc(Cl)c3O)cc12 | -30 | 63* | -4 | 43 | 34 | 21 | 31*
Cn1c(=O)c2c(nc(SCc3ccccc3)n2Cc2ccc(Cl)cc2)n(C)c1=O | -36 | 43* | -17 | 12 | 25 | 8 | 26
Cc1[nH]n(S(=O)(=O)Cc2ccccc2)c(=O)c1N=Nc1ccccc1Cl | 6 | 41* | -22 | 45 | 37 | 22 | 22
O=C(Cc1cccs1)N/N=C/C=C\c1ccco1 | 10 | 6 | -3 | 20 | 3 | 11 | .
CCN(CC)S(=O)(=O)c1ccc(N/N=C(\C)c2ccc(OC)cc2O)nc1 | -11 | 42* | . | 45 | 30 | 13 | 40*
Cc1ccc(NC(=S)Nc2ccc(OC(F)F)c(Cl)c2)cc1F | 12 | 42* | 9 | 40 | 37 | 22 | 36*
COc1ccc(/C=C2\Sc3ccc(C(=O)NCCCN4CCCC4)cc3N(C)C2=O)cc1OC | 20 | -3 | 19 | -36 | -29 | 10 | .
COc1ccc(C)cc1N(C(=O)c1ccccc1)c1nc2ccccc2s1 | -11 | 30 | 23 | 32 | 20 | 15 | .
O=S(=O)(c1ccc(NC(=S)NCc2ccc(F)cc2)cc1)N1CCOCC1 | -22 | 1 | 13 | 5 | -6 | -2 | .
CCC1S/C(=C(\C#N)C(=O)NCc2ccco2)N(c2ccc(F)cc2)C1=O (stereo not given) | . | 12 | 19 | 18 | 8 | 5 | .
Cc1ccc(/C=N/NC(=O)NN(C)c2ncc(C(F)(F)F)cc2Cl)cc1 | . | 41* | 7 | 19 | 29 | 25 | 45*
O=C(CNCCC1=CCCCC1)Nc1ccccc1N1CCCCC1 | 8 | 40* | -31 | 33 | 28 | -13 | 24
CCOC(=O)C(C#N)(Cc1ccc2ccccc2n1)Cc1ccc2ccccc2n1 | -1 | . | . | . | . | . | .
O=C(c1ccccc1)N1N=C(C(F)(F)F)CC1(O)c1ccc(F)cc1 (stereo not given) | 3 | 67* | 5 | 37 | 0 | 1 | 23
Cc1cccc(Cn2c(=O)c3c(nc4n3CCCN4Cc3ccccc3)n(C)c2=O)c1 | -4 | 55* | 18 | 37 | 39 | 12 | 1
CC1Nc2ncnc(N3CCN(c4ccccc4)CC3)c2N(Cc2ccc(Br)cc2)C1=O (stereo not given) | -30 | 28 | . | 32 | 35 | 32 | .
COc1ccc(N2CCN(C(CNC(=O)COc3ccccc3)c3ccco3)CC2)cc1 (stereo not given) | -20 | 28 | . | 42 | 36 | -5 | .
O=C(C1CC1)N1CCc2cc(Br)cc(S(=O)(=O)N3CCCCCC3)c21 | . | 47* | 35 | -33 | -2 | 1 | -66
CCOC(=O)c1ccc(NC(=O)CCS(=O)(=O)c2ccc(Br)s2)cc1 | . | 44* | -6 | 26 | 39 | 2 | 18
C[C@@]12CCC3[C@@](CCC4[C@@]3(C)CCC[C@@]4(C)C(=O)Nc3ccc(Cl)cc3)(CC1=O)C2 (stereo not given in full) | . | 28 | . | 41 | 26 | 33 | .
O=[N+]([O-])c1ccc(NC(=S)NCc2ccc(F)cc2)cc1 | -2 | 42* | 0 | 41 | 36 | 44 | 42*
